Of roughly 7,900 targets only a part is listed; those with a hit were picked by preference. About 0.6% of all pairs of compound and target were hits.
compound: C1CN(CCC1(CC2=CC=C(C=C2)Cl)N)C3=NC=NC4=C3C=CN4; assay: log2 fold change, soluble protein after heating vs DMSO (PISA); higher = thermal stabilisation; K562 cells, 10 uM, 30 min; active = over 0.2 and 3.5 SD of the protein, either way, in both replicates (recomputed)
In short: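 K562 cells at 2×10^6 cells/mL were treated for 30 min with 10 μM compound, and aliquots were heated for 3 min over 48°C-58°C before pooling. Extraction used PBS with 0.5% NP-40 at 4°C, and soluble protein was the supernatant after 21,000xg for 90 min, measured by TMTpro 16plex LC-MS/MS with channel sums equalised. Thermal stability values, relative to control samples and from duplicates, are log2 fold changes.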

Chain of UniProt Q9P244 (Q9P244 whole entry, looked up): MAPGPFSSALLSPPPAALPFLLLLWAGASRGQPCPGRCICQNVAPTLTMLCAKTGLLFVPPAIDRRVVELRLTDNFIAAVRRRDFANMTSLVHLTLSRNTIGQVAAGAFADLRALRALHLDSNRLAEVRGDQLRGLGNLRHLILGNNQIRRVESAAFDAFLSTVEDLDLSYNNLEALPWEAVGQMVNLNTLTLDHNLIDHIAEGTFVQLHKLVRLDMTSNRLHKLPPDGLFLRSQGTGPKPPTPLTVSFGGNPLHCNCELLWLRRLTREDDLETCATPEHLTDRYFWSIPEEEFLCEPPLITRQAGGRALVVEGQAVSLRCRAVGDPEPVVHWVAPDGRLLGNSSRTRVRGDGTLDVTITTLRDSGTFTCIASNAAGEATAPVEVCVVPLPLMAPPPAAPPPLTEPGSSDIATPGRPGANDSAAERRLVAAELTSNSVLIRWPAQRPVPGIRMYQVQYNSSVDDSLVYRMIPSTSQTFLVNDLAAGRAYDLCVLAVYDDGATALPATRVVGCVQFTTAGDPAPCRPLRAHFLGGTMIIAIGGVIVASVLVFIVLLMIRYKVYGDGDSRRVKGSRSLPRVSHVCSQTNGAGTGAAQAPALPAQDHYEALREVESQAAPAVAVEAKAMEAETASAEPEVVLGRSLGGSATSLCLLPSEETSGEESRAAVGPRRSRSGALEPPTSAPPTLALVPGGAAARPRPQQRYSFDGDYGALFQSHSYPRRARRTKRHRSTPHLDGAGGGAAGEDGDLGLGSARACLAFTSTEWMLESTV
Chain of UniProt Q7L590 (Q7L590 whole entry, looked up): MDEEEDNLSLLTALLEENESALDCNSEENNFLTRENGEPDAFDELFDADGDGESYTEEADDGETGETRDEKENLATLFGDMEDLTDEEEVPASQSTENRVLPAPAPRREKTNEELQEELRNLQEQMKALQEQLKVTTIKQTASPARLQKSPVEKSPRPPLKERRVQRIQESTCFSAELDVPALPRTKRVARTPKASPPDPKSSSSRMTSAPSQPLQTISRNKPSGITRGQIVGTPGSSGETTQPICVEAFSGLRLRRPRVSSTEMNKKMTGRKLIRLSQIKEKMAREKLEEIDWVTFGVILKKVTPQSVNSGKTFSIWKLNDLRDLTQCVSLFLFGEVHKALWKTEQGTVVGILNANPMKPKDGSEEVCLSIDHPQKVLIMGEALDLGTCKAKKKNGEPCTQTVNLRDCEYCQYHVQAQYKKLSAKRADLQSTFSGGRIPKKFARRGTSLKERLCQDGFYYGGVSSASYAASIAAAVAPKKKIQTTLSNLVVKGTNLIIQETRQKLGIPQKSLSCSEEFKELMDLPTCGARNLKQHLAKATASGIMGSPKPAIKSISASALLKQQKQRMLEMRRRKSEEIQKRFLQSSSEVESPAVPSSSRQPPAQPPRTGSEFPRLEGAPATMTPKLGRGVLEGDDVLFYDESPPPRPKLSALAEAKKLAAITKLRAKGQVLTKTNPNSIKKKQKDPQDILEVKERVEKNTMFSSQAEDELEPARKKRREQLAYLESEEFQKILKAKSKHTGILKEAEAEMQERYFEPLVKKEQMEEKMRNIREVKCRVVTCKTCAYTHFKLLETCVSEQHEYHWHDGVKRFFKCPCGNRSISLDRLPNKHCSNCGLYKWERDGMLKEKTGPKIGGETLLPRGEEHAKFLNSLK
Chain of UniProt Q71SY5 (Q71SY5 whole entry, looked up): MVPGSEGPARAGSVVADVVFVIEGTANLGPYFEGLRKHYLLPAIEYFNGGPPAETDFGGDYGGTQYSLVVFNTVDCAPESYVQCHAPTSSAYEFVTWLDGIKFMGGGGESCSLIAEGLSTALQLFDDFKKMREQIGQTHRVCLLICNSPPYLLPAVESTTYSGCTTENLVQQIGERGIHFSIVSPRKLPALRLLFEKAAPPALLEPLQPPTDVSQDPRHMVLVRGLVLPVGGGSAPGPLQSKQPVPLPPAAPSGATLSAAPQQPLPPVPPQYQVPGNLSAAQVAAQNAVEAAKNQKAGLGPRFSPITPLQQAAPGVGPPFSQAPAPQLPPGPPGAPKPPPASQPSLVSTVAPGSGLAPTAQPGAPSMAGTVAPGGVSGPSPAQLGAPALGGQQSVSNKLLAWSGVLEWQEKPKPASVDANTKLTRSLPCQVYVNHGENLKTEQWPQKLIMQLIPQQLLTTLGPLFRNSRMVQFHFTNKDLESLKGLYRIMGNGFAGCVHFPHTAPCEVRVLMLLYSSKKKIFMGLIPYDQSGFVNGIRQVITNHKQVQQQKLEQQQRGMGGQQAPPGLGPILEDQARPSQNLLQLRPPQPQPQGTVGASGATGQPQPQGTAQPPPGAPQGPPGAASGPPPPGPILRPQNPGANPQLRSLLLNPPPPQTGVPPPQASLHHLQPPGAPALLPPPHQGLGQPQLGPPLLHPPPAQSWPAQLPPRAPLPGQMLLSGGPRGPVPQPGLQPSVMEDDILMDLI
Chain of UniProt Q8TDD5 (Q8TDD5 whole entry, looked up): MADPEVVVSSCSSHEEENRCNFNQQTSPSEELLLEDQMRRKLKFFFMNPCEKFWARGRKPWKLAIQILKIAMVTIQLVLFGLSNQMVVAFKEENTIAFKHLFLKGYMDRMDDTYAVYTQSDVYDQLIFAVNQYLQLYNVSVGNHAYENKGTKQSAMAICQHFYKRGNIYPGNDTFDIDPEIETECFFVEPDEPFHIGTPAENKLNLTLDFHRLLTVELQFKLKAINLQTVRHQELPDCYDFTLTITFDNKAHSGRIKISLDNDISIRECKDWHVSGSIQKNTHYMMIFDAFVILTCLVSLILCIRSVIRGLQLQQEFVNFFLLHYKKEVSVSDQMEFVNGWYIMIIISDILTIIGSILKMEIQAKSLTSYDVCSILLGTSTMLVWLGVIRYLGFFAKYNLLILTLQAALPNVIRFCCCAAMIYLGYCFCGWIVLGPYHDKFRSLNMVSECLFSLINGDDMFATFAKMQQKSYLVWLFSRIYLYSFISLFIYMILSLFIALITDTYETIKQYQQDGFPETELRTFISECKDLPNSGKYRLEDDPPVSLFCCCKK
Chain of UniProt Q12851 (Q12851 whole entry, looked up): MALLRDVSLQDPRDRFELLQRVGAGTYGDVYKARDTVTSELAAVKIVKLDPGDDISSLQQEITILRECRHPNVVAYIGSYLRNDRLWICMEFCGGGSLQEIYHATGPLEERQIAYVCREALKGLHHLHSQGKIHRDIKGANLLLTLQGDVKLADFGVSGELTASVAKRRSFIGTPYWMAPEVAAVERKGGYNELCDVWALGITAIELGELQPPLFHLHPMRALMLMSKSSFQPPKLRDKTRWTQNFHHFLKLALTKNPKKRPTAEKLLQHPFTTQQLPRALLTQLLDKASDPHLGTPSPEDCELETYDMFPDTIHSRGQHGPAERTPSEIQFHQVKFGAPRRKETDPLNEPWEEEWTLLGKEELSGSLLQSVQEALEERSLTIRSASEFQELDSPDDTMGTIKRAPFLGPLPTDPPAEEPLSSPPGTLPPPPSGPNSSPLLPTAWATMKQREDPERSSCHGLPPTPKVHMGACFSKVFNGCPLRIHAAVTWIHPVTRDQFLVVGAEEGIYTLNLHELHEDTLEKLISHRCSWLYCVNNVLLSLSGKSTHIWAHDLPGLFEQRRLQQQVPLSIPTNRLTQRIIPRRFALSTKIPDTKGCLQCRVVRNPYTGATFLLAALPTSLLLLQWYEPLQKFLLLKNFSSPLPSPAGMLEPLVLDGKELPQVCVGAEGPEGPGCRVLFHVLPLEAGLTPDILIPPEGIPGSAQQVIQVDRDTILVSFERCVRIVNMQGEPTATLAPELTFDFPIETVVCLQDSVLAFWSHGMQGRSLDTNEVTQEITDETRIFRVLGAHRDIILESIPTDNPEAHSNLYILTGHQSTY
Chain of UniProt P52333 (P52333 whole entry, looked up): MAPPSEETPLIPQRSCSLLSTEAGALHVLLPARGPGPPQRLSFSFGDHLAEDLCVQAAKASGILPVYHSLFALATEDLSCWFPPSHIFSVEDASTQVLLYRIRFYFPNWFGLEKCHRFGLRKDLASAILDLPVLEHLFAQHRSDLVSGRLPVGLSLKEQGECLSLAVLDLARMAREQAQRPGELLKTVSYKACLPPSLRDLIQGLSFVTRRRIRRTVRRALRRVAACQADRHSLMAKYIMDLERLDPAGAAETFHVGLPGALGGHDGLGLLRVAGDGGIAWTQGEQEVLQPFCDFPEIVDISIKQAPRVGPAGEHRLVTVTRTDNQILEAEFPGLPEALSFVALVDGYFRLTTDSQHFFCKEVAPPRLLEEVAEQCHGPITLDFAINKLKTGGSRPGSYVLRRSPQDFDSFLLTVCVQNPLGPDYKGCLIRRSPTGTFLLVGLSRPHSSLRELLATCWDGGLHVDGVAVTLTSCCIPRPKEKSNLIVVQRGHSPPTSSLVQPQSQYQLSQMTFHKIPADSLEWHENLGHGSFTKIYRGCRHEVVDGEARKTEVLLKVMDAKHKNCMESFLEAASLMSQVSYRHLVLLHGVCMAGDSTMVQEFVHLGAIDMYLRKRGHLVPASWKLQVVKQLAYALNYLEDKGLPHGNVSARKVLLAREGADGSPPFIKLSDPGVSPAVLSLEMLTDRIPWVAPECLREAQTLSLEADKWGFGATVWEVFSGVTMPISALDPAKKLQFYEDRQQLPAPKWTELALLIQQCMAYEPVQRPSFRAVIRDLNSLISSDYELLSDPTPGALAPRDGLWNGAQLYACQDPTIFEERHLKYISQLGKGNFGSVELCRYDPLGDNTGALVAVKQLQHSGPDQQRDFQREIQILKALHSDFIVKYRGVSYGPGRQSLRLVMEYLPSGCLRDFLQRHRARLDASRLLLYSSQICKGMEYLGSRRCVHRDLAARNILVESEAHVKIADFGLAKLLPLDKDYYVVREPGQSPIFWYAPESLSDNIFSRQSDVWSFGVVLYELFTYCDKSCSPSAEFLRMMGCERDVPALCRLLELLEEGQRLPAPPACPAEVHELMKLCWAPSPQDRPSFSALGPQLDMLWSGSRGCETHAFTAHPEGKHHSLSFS

log2 fold change, inactive:
MED25 isoform 3 (UniProt Q71SY5) 0.07
LMNA isoform 2 (UniProt P02545) 0.146
IKZF1 (UniProt R9R4D9) -0.13
MCOLN3 (UniProt Q8TDD5) 0.107
MAPK14 (UniProt Q16539) -0.072
LSR isoform 3 (UniProt Q86X29) 0.25
LRFN1 (UniProt Q9P244) 0.052
MAPK11 (UniProt Q15759) 0.309
MAP4K4 isoform 6 (UniProt O95819) -0.025
MFSD11 (UniProt O43934) 0.219
ING5 (UniProt Q8WYH8) 0.286
MAPRE3 isoform 2 (UniProt Q9UPY8) -0.097
LRRCC1 (UniProt Q9C099) 0.101
MAP4K2 (UniProt Q12851) -0.172
MFSD12 isoform 3 (UniProt Q6NUT3) -0.099
MFAP3 (UniProt P55082) 0.064
IGFBP3 isoform 2 (UniProt P17936) -0.057
MAGEA8 (UniProt P43361) 0.099
MCM10 (UniProt Q7L590) 0.125
IKZF1 isoform 2 (UniProt Q13422) -0.016
MGRN1 isoform 2 (UniProt O60291) 0.227
JAK3 (UniProt P52333) -0.024

— the supplement of paper PMC10849652
